LRH-1 inv ag = LRH-1 (NR5A2) inverse agonists, primary screen, cell-based, luminescence, HEK293T, StAR-luciferase reporter | Nuclear receptor subfamily 5 group A member 2 (Homo sapiens), O00482 | LRH-1 transfected, 24 h | inhibition, % at 3.6 µM | hit rate 0.13% among 360,000 | AID 602396, 2012;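 active means inhibition above the mean inhibition of all tested compounds plus 3 SD, cut at about 73% in these data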;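 further: 0% = DMSO wells and 100% = reporter-only cells lacking LRH-1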
NCOA2 inhibitor = inhibition of GAL4-SRC2 driven luciferase reporter, primary screen, SRC2 inhibitor project, cell-based, luminescence; hit rate 0.17% among 370,000; HEK293 GAL4-SRC2 luciferase reporter; AID 651957, 2012; Nuclear receptor coactivator 2 (Homo sapiens), Q15596; inhibition, % at 9 µM;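 active means inhibition above the mean inhibition of all tested compounds plus 3 SD, set per campaign, cut at about 52% in these data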;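 further: 0% = DMSO treated cells and 100% = cells given Gossypol at 36 µM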
SRC1 inh = SRC1 coactivator transcriptional activity inhibitors, primary screen, cell-based, luminescence. Nuclear receptor coactivator 1 (Homo sapiens), Q15788. HEK293 GAL4-SRC1 luciferase reporter. inhibition, % at 3.6 µM. hit rate 0.12% among 360,000. AID 588354, 2011;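 active means inhibition above the campaign mean plus 3 SD, with each screening campaign given its own cutoff, cut at about 60% in these data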;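 further: 0% = DMSO treated cells and 100% = gossypol at 36 µM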
GalR3 antagonist = GalR3 antagonists in HEK293 cells, primary screen, cell-based, fluorescence readout; HEK293 GalR3-CNG cAMP membrane potential fluorescence; galR3 body fused to GalR1 C-terminus; inhibition, % at 3 µM; hit rate 0.44% among 360,000; Galanin receptor type 3 (Homo sapiens), O60755; AID 651719, 2012;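 active means inhibition above the screen-wide average plus 3 SD, cut at about 13% in these data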;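 further: forskolin and galanin both at EC90 stimulate the cells; cAMP rise reported by CNG channel membrane potential dye signal; 0% = forskolin plus galanin with DMSO and 100% = forskolin alone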
NR2F2 inh = NR2F2 transcriptional activity inhibitors, primary screen, cell-based, luciferase reporter, HEK293T, luminescence | HEK293T NGFI-A luciferase reporter | AID 686940, 2013 | COUP transcription factor 2 (Homo sapiens), P24468 | inhibition, % at 8.6 µM | hit rate 0.7% among 370,000;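 active means inhibition above a per-plate cutoff, mean inhibition of test wells between control levels plus 3 SD, cut at about 38% in these data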;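 further: cells cotransfected with COUP-TFII expression vector driving the NGFI-A reporter; 0% = median of COUP-TF2 test wells and 100% = reporter-only cells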
SRC3 inh = SRC3 coactivator transcriptional activity inhibitors, primary screen, cell-based, luminescence; Nuclear receptor coactivator 3 (Homo sapiens), Q9Y6Q9; HEK293 GAL4-SRC3 luciferase reporter; inhibition, % at 3.6 µM; hit rate 0.17% among 360,000;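 active means inhibition above a per-campaign cutoff, the mean of all compounds plus 3 SD, cut at about 60% in these data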;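 further: 0% = DMSO-treated cells and 100% = gossypol-treated cells at 36 µM; higher means less SRC3-driven luciferase light from the GAL4 reporter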
Active calls of the source: *; x = no result given. The list is not random: actives were taken first. Their share in the collection is about 1.1%.

SMILES | LRH-1 inv ag | NCOA2 inhibitor | SRC1 inh | GalR3 antagonist | NR2F2 inh | SRC3 inh
CCN1CCCCC(NC(=O)c2ccc(C)cc2)C1=O (stereo unspecified) | x | -17 | x | x | -18 | x
CCOC(=O)[C@H](CCc1ccccc1)N[C@@H](C)C(=O)N1Cc2cc(OC)c(OC)cc2C[C@H]1C(=O)O | x | 10 | x | x | 4 | x
COc1ccccc1-n1cc([C@@H]2C[C@H]3CN(c4ccccc4)C(=O)[C@]34CCCN24)cn1 | 53 | -32 | 55 | -4 | 7 | 64*
O=C(/C=C/c1ccc(O)cc1)c1ccc(NC2=C(N3CCCCC3)C(=O)c3ccccc3C2=O)cc1 | 76* | 2 | 26 | -4 | 11 | 42
Clc1ccc(-c2csc(=Nc3cccnc3)n2CCCn2ccnc2)cc1Cl | -26 | 57* | 41 | 1 | 36 | 46
COC(=O)C1CN(C2CCCC2)CCS(=O)(=O)N1Cc1ccc(C)cc1 (stereo unspecified) | x | 11 | x | x | 7 | x
C#Cc1ccc([C@@H]2C=C(C(=O)N3CCN(Cc4ccccc4)CC3)O[C@H](OCCCCO)C2)cc1 | 89* | x | 60 | x | x | 55
O=C(Nc1cccc(Cl)c1)O[C@@H]1CC[C@@]23CCCN2C(=O)CCC[C@H]3C1 | x | x | x | x | -6 | x
COc1ccc(-c2cnc3c(NC=O)cc(-c4ccccc4OC)cn23)cc1OC | 15 | 4 | -33 | 34* | -109 | 20
N#CC1=C(N)C(C#N)(C#N)C(c2cccnc2)C2CC(c3ccccc3)CC=C12 (stereo unspecified) | 28 | x | 65* | x | x | 62*
Cc1ccc(NC(=O)N2CCCCC2)cc1[N+](=O)[O-] | 6 | -1 | -15 | -8 | -11 | -23
CC(=O)c1cc(-c2ccccc2-c2ccccc2)c(=O)n2c1CCC2 | x | -46 | x | x | 28 | x
CC1CCC(C(C)C)C(OC(=O)Cn2c(-c3ccc(F)cc3)[n+](C)c3ccccc32)C1 (stereo unspecified) | 67 | 36 | 40 | -9 | 25 | 67*
CC(C)[C@H]1/C(=C/C2CC2)N2C(=O)C[C@@H](c3ccccc3)N=C2N1Cc1ccc2c(c1)OCO2 | x | -11 | x | x | 7 | x
CC(=O)Nc1cccc(-c2cc(NC(C)=O)c3ncc(-c4ccc(F)cc4)n3c2)c1 | 36 | 54* | 9 | 5 | -15 | 2
C=C1C(=O)[C@@]23[C@H](O)C[C@@H]4C(C)(C)CC[C@H](O)[C@@]4(C)[C@@H]2CC[C@@H]1[C@H]3O | 38 | 60* | 44 | -3 | 23 | 35
CC1(C)OC(=O)C2=C(C[C@@H](CCC(F)(F)F)O[C@H]2c2ccc(F)cc2)O1 | 22 | 4 | 11 | -7 | -1 | 13
Cc1ccc(C(=O)c2ccc(O)cc2)cc1C | -2 | -29 | -43 | -3 | 1 | -18
Cc1cc(C)c2sc(NNC(=O)c3ccc(S(=O)(=O)N4CCc5ccccc5C4)cc3)nc2c1 | 70 | 38 | 70* | x | -19 | 81*
COc1ccc(N(C(=O)c2ccco2)C(C(=O)NC2CCCCC2)c2cccs2)cc1OC (stereo unspecified) | 9 | 0 | -10 | -2 | -3 | 12
O=C(CC(Nc1ccc(Cl)cc1Cl)C(=O)O)c1ccccc1 (stereo unspecified) | 30 | 52 | 63* | -5 | 20 | 64*
COc1cc(/C=N/NC(=O)c2ccc(COc3cc(C)ccc3C(C)C)cc2)cc(OC)c1O | -36 | 62* | -13 | -4 | 37 | -13
CCN(CC)S(=O)(=O)c1cccc(C(=O)N/N=C(\C)c2ccc(O)cc2O)c1 | -17 | 37 | -14 | 1 | 2 | 70*
CCN(Cc1ccccc1)S(=O)(=O)c1ccc(S(=O)(=O)N(Cc2ccccn2)Cc2ccco2)cc1 | 3 | -1 | -6 | -5 | -4 | -4
O=[N+]([O-])c1cccc(OCCCN2CCC(C(O)(c3ccccc3)c3ccccc3)CC2)c1 | x | -23 | x | x | -3 | x
C[C@H]1CCC/C=C/[C@@H]2C[C@H](O)C[C@H]2[C@H](O)[C@H](S(=O)c2ccc(O)cc2)CC(=O)O1 (stereo partly specified) | 79* | -30 | 2 | -4 | 51* | 63*
O=C1c2c(O)ccc(O)c2C(=O)c2c(NCCNCCO)ccc(NCCNCCO)c21 | 35 | -362 | 65* | -8 | -35 | 24

Compound activity: PubChem BioAssay, The Scripps Research Institute Molecular Screening Center
